Test results from PubChem BioAssay (Tox21).
Inconclusive results are not listed. A number with no mark means an inactive call. Calls come from the whole dose curve.
% is set by controls: 0 for no effect and ±100 for the full control effect.

Assay: p53 small molecule agonists, cell-based qHTS assay with human liver microsomes (AID 1963577);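 note: p53 response element beta-lactamase reporter cells with liver microsomes plus NADPH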
Settings: HCT-116 p53RE-bla with human liver microsomes, ratio, 16 h; series mostly up to 66 µM; activation: at the top concentration
From the text: National Center for Advancing Translational Sciences [NCATS]
Division of Preclinical Innovation [DPI]
U.S. Environmental Protection Agency [EPA]
National Institutes of Environmental Health Sciences [NIEHS]
National Toxicology Program [NTP]
U.S. Food and Drug Administration [FDA]
p53, a tumor suppressor protein, is activated following cellular insult, including DNA damage and other cellular stresses. The activation of p53 regulates cell fate by inducing DNA repair, cell cycle arrest, apoptosis, or cellular senescence. The activation of p53, therefore, is a good indicator of DNA damage and other cellular stresses. […] The activation of the reporter gene under culture conditions can be detected by fluorescence intensity.
Tox21 Assay Protocol Summary:
The p53RE-bla cells were dispensed at 4,000cells/3ul/well in 1536-well black-clear bottom plates. After the assay plates were incubated at 37 C, 5% CO2 incubator for 5 hours, 23 nL of compounds dissolved in DMSO, positive controls or DMSO only was transferred to the assay plate. Following compound addition, 3 uL of human liver microsomes (XenoTech, Kansas City, KS) at final concentration of 0.5 mg/mL and 1uL of Beta-Nicotinamide adenine dinucleotide 2-phosphate (NADPH) at final concentration of 0.5 mg/mL were transferred to the assay plate. The plates were incubated at 37 C for 16 hours. 1 uL of LiveBLAzer detection mixture was added to each well and the plates were incubated at room temperature in the dark for 2 h.
In the case of `SC1CCCCC1`, the “activation” value is reported as -3.77%.
With `CC(=O)[C@H]1CC[C@H]2[C@@H]3C[C@H](C)C4=CC(=O)CC[C@]4(C)[C@H]3[C@@H](O)C[C@]12C` the “activation” value was -15.3% [at 30.3 µM].
In the case of `O=c1c(O)c(O)c1=O`, the “activation” value is reported as 0.247%.
In the case of `CCCCCCOC(=O)CCCCC(=O)OCCCCCC`, the “activation” value is reported as -2.87%.
With `CNCc1ccccc1` the “activation” value was 8.38% [at 30.3 µM].
For `CC(C)Cc1nccs1`, the “activation” value was -0.452%.
With `CC1(C)[C@H]2CC[C@]1(C)C(=O)C2` the “activation” value was 16.1%.
With `COc1cc(C(=O)NC2CCCNC2)cc(OC)c1OC` (stereo not given) the “activation” value was -7.16% [at 30.3 µM].
For `O=C1OC(OC(=O)c2cccnc2Nc2cccc(C(F)(F)F)c2)c2ccccc21` (stereo not given), the “activation” value was 3.01% [at 30.3 µM].
With `C=C(C)c1ccccc1` the “activation” value was -1.46%.
For `c1ccc(C(O[C@H]2CCCN(CCc3ccc4c(c3)OCO4)C2)c2ccccc2)cc1`, the “activation” value was -0.637% [at 30.3 µM].
With `CN1[C@@H]2CC[C@H]1CC(OC(=O)C(O)c1ccccc1)C2` (stereo not given in full) the “activation” value was -0.0337% [at 30.3 µM].
In the case of `CC(C)C(=O)OCc1ccccc1`, the “activation” value is reported as 2.86%.
For `COc1ccc2c(c1)C(=O)N(CCc1ccc(S(=O)(=O)NC(=O)NC3CCCCC3)cc1)C(=O)C2(C)C`, the “activation” value was -2.71% [at 30.3 µM].
For `CCCCCCCCC1CO1` (stereo not given), the “activation” value was -0.823%.
With `COc1ccccc1OCC(O)COC(N)=O` (stereo not given) the “activation” value was -1.13% [at 30.3 µM].
With `NC(=O)NS(=O)(=O)c1ccc(N)cc1` the “activation” value was 0.618% [at 30.3 µM].
With `O=C(N[C@@H](Cc1ccccc1)[C@@H](O)C(=O)N1C[C@@H](O)[C@@H](O)C1)c1cc2cc(Cl)ccc2[nH]1` the “activation” value was -15.8%.
For `CCc1cc(Cc2cc(CC)cc(C(C)(C)C)c2O)c(O)c(C(C)(C)C)c1`, the “activation” value was 0.205%.
With `N#CCc1ccccc1[N+](=O)[O-]` the “activation” value was 1.31%.
With `Cc1ccc(OC(=O)c2ccccc2O)cc1` the “activation” value was -2.01%.
In the case of `CC(C)(C)c1cc(CCC(=O)NCCCCCCNC(=O)CCc2cc(C(C)(C)C)c(O)c(C(C)(C)C)c2)cc(C(C)(C)C)c1O`, the “activation” value is reported as -0.866%.
For `COc1ccc(C2C(=O)c3ccccc3C2=O)cc1`, the “activation” value was 0.305% [at 30.3 µM].
Compound `C=C[Si](C)(C)Cl` has an activation of -12.4% [at 5.99 µM].
For `CC(C)C(=O)Nc1cccc(C(F)(F)F)c1`, the “activation” value was 6.41% [at 30.3 µM].
In the case of `CO[C@@H]1COCC[C@@H]1N[C@@H]1CC[C@@](C(=O)N2CCc3ncc(C(F)(F)F)cc3C2)(C(C)C)C1`, the “activation” value is reported as -1.85%.
For `CO[C@H]1C=CO[C@@]2(C)Oc3c(C)c(O)c4c(O)c(cc(O)c4c3C2=O)NC(=O)/C(C)=C\C=C/[C@H](C)[C@H](O)[C@@H](C)[C@@H](O)[C@@H](C)[C@H](OC(C)=O)[C@@H]1C`, the “activation” value was 2.29%.
With `O=C(O)c1ccccc1NCCc1ccccc1` the “activation” value was 8.24% [at 30.3 µM].
For `OC1(c2ccc(Cl)c(C(F)(F)F)c2)CCN(CCCC(c2ccc(F)cc2)c2ccc(F)cc2)CC1`, the “activation” value was -10.6% [at 30.3 µM].
In the case of `CCS(=O)(=O)CCn1c([N+](=O)[O-])cnc1C`, the “activation” value is reported as -0.789% [at 30.3 µM].
Work on `O=S(O)O` yielded an activation of 4.55% [at 13.5 µM].
For `[Cl][Pt-2]([Cl])([Cl])[Cl]`, the “activation” value was -12.2%.
For `O=C1CC2(CCCC2)CC(=O)N1CCNCC1COc2ccccc2O1` (stereo not given), the “activation” value was -0.0794% [at 30.3 µM].
In the case of `C=C(C)C1CC=C(C)C(O)C1` (stereo not given), the “activation” value is reported as 0.797%.
For `O=C(c1ccccc1)c1ccc2n1CCC2C(=O)O` (stereo not given), the “activation” value was 0.218% [at 30.3 µM].
For `CC[N+](CC)(CC)CCOc1cccc(OCC[N+](CC)(CC)CC)c1OCC[N+](CC)(CC)CC`, the “activation” value was 0.538% [at 30.3 µM].
For `Cc1ccccc1C(=O)Nc1ccc(C(=O)N2CCCC(N(C)C)c3ccccc32)cc1` (stereo not given), the “activation” value was 1% [at 30.3 µM].
In the case of `CC(=O)OC1CCC(C(C)(C)C)CC1` (stereo not given), the “activation” value is reported as -0.704%.
For `COCCOC(=O)C1=C(C)NC(C)=C(C(=O)OC/C=C/c2ccccc2)C1c1cccc([N+](=O)[O-])c1` (stereo not given), the “activation” value was -9.18% [at 30.3 µM].
In the case of `CN=C(N)NC(=O)Nc1c(C)cccc1C`, the “activation” value is reported as 0.981% [at 30.3 µM].
